Test results published in publication doi:10.1101/2024.03.05.583629.

What follows are sequences tested against pT7_6His-AlfaTag-ZIF268 (human, UniProt P18146 335-423) (assay: PADIT-seq). Conditions: dsDNA, one strand shown.

“CTCGAGGATATCAAGATCTGGCCTCGGCCGATGGGCGGGAACCTCTAGCTAGCCGACTCACTATAGGGATAATCGCCCTGAGCAAAGACC” and “CTCGAGGATATCAAGATCTGGCCTCGGCACGCTAAAAGGAACCTCTAGCTAGCCGACTCACTATAGGGATAATCGCCCTGAGCAAAGACC” are within error of each other in binding signal: 0.00701 ± 0.0902 log2FC for the first, 0.0119 ± 0.0913 log2FC for the second.

“CTCGAGGATATCAAGATCTGGCCTCGGCTTTTTAGTTGGAACCTCTAGCTAGCCGACTCACTATAGGGATAATCGCCCTGAGCAAAGACC” and “CTCGAGGATATCAAGATCTGGCCTCGGCTTTTTAGAAGGAACCTCTAGCTAGCCGACTCACTATAGGGATAATCGCCCTGAGCAAAGACC” are within error of each other in binding signal: 0.189 ± 0.0984 log2FC for the first, 0.0735 ± 0.104 log2FC for the second.

“CTCGAGGATATCAAGATCTGGCCTCGGCATTTTAATAGGAACCTCTAGCTAGCCGACTCACTATAGGGATAATCGCCCTGAGCAAAGACC” and “CTCGAGGATATCAAGATCTGGCCTCGGCTTTTTACCTGGAACCTCTAGCTAGCCGACTCACTATAGGGATAATCGCCCTGAGCAAAGACC” are within error of each other in binding signal: 0.0148 ± 0.0814 log2FC for the first, 0.019 ± 0.125 log2FC for the second.

“CTCGAGGATATCAAGATCTGGCCTCGGCGCGGGCGCGGGAACCTCTAGCTAGCCGACTCACTATAGGGATAATCGCCCTGAGCAAAGACC” and “CTCGAGGATATCAAGATCTGGCCTCGGCCGCCTAAAAGGAACCTCTAGCTAGCCGACTCACTATAGGGATAATCGCCCTGAGCAAAGACC” are within error of each other in binding signal: 0.156 ± 0.102 log2FC for the first, 0.0248 ± 0.0968 log2FC for the second.

“CTCGAGGATATCAAGATCTGGCCTCGGCCTTTTAAAAGGAACCTCTAGCTAGCCGACTCACTATAGGGATAATCGCCCTGAGCAAAGACC” and “CTCGAGGATATCAAGATCTGGCCTCGGCCCTGTAAAAGGAACCTCTAGCTAGCCGACTCACTATAGGGATAATCGCCCTGAGCAAAGACC” are within error of each other in binding signal: 0.098 ± 0.0706 log2FC for the first, 0.046 ± 0.0931 log2FC for the second.

“CTCGAGGATATCAAGATCTGGCCTCGGCGGGATAAAAGGAACCTCTAGCTAGCCGACTCACTATAGGGATAATCGCCCTGAGCAAAGACC” and “CTCGAGGATATCAAGATCTGGCCTCGGCCCTTTAAAAGGAACCTCTAGCTAGCCGACTCACTATAGGGATAATCGCCCTGAGCAAAGACC” are within error of each other in binding signal: 0.0461 ± 0.0742 log2FC for the first, 0.0924 ± 0.0888 log2FC for the second.

“CTCGAGGATATCAAGATCTGGCCTCGGCATTTTAATCGGAACCTCTAGCTAGCCGACTCACTATAGGGATAATCGCCCTGAGCAAAGACC” and “CTCGAGGATATCAAGATCTGGCCTCGGCCTATGGGCGGGAACCTCTAGCTAGCCGACTCACTATAGGGATAATCGCCCTGAGCAAAGACC” are within error of each other in binding signal: 0.0175 ± 0.09 log2FC for the first, 0.0355 ± 0.0969 log2FC for the second.

“CTCGAGGATATCAAGATCTGGCCTCGGCTCTATAAAAGGAACCTCTAGCTAGCCGACTCACTATAGGGATAATCGCCCTGAGCAAAGACC” and “CTCGAGGATATCAAGATCTGGCCTCGGCATATTAAAAGGAACCTCTAGCTAGCCGACTCACTATAGGGATAATCGCCCTGAGCAAAGACC” are within error of each other in binding signal: 0.0429 ± 0.0922 log2FC for the first, 0.0247 ± 0.0768 log2FC for the second.

“CTCGAGGATATCAAGATCTGGCCTCGGCTACATAAAAGGAACCTCTAGCTAGCCGACTCACTATAGGGATAATCGCCCTGAGCAAAGACC” and “CTCGAGGATATCAAGATCTGGCCTCGGCCTTTTAGGAGGAACCTCTAGCTAGCCGACTCACTATAGGGATAATCGCCCTGAGCAAAGACC” are within error of each other in binding signal: 0.0761 ± 0.103 log2FC for the first, 0.0187 ± 0.0815 log2FC for the second.

“CTCGAGGATATCAAGATCTGGCCTCGGCAAATTAAAAGGAACCTCTAGCTAGCCGACTCACTATAGGGATAATCGCCCTGAGCAAAGACC” and “CTCGAGGATATCAAGATCTGGCCTCGGCGTTTTAACGGGAACCTCTAGCTAGCCGACTCACTATAGGGATAATCGCCCTGAGCAAAGACC” are within error of each other in binding signal: 0.0496 ± 0.0856 log2FC for the first, 0.0881 ± 0.0918 log2FC for the second.

First: CTCGAGGATATCAAGATCTGGCCTCGGCTTGTGGGCGGGAACCTCTAGCTAGCCGACTCACTATAGGGATAATCGCCCTGAGCAAAGACC
Second: CTCGAGGATATCAAGATCTGGCCTCGGCGCGACAGCGGGAACCTCTAGCTAGCCGACTCACTATAGGGATAATCGCCCTGAGCAAAGACC
The binding signal of the first is higher: 2.19 ± 0.0788 log2FC for the first, 0.028 ± 0.102 log2FC for the second.

“CTCGAGGATATCAAGATCTGGCCTCGGCGTTTTAACAGGAACCTCTAGCTAGCCGACTCACTATAGGGATAATCGCCCTGAGCAAAGACC” and “CTCGAGGATATCAAGATCTGGCCTCGGCGACCCACGCGGAACCTCTAGCTAGCCGACTCACTATAGGGATAATCGCCCTGAGCAAAGACC” are within error of each other in binding signal: 0.0535 ± 0.0797 log2FC for the first, 0.214 ± 0.0833 log2FC for the second.

“CTCGAGGATATCAAGATCTGGCCTCGGCGTTTTATTGGGAACCTCTAGCTAGCCGACTCACTATAGGGATAATCGCCCTGAGCAAAGACC” and “CTCGAGGATATCAAGATCTGGCCTCGGCTTTTTACCAGGAACCTCTAGCTAGCCGACTCACTATAGGGATAATCGCCCTGAGCAAAGACC” are within error of each other in binding signal: 0.0618 ± 0.0949 log2FC for the first, 0.0254 ± 0.098 log2FC for the second.

“CTCGAGGATATCAAGATCTGGCCTCGGCCTTTTAGTGGGAACCTCTAGCTAGCCGACTCACTATAGGGATAATCGCCCTGAGCAAAGACC” and “CTCGAGGATATCAAGATCTGGCCTCGGCATTTTACGGGGAACCTCTAGCTAGCCGACTCACTATAGGGATAATCGCCCTGAGCAAAGACC” are within error of each other in binding signal: 0.00894 ± 0.0794 log2FC for the first, 0.0766 ± 0.0939 log2FC for the second.

“CTCGAGGATATCAAGATCTGGCCTCGGCGCGTGGCATGGAACCTCTAGCTAGCCGACTCACTATAGGGATAATCGCCCTGAGCAAAGACC” and “CTCGAGGATATCAAGATCTGGCCTCGGCGGGTTAAAAGGAACCTCTAGCTAGCCGACTCACTATAGGGATAATCGCCCTGAGCAAAGACC” are within error of each other in binding signal: 0.0324 ± 0.101 log2FC for the first, 0.0267 ± 0.0801 log2FC for the second.

“CTCGAGGATATCAAGATCTGGCCTCGGCCGCCCAGGAGGAACCTCTAGCTAGCCGACTCACTATAGGGATAATCGCCCTGAGCAAAGACC” and “CTCGAGGATATCAAGATCTGGCCTCGGCACCGTAAAAGGAACCTCTAGCTAGCCGACTCACTATAGGGATAATCGCCCTGAGCAAAGACC” are within error of each other in binding signal: 0.0116 ± 0.118 log2FC for the first, 0.0818 ± 0.0804 log2FC for the second.

Compared with “CTCGAGGATATCAAGATCTGGCCTCGGCGCGTGGTACGGAACCTCTAGCTAGCCGACTCACTATAGGGATAATCGCCCTGAGCAAAGACC”, “CTCGAGGATATCAAGATCTGGCCTCGGCTTATTAAAAGGAACCTCTAGCTAGCCGACTCACTATAGGGATAATCGCCCTGAGCAAAGACC” is lower in binding signal: 0.427 ± 0.0903 log2FC for the first, 0.0487 ± 0.0902 log2FC for the second.

First: CTCGAGGATATCAAGATCTGGCCTCGGCATTTTATCTGGAACCTCTAGCTAGCCGACTCACTATAGGGATAATCGCCCTGAGCAAAGACC
Second: CTCGAGGATATCAAGATCTGGCCTCGGCGCGTGGTATGGAACCTCTAGCTAGCCGACTCACTATAGGGATAATCGCCCTGAGCAAAGACC
The binding signal of the first is lower: 0.0226 ± 0.102 log2FC for the first, 0.45 ± 0.0837 log2FC for the second.

“CTCGAGGATATCAAGATCTGGCCTCGGCATCCTAAAAGGAACCTCTAGCTAGCCGACTCACTATAGGGATAATCGCCCTGAGCAAAGACC” and “CTCGAGGATATCAAGATCTGGCCTCGGCAGAATAAAAGGAACCTCTAGCTAGCCGACTCACTATAGGGATAATCGCCCTGAGCAAAGACC” are within error of each other in binding signal: 0.0323 ± 0.0965 log2FC for the first, 0.0567 ± 0.0846 log2FC for the second.
